Screening data deposited in PubChem BioAssay by National Center for Advancing Translational Sciences (NCATS).
The list is not random: actives were taken first. Their share in the collection is about 21%.
HCMV inh: inhibitors of human cytomegalovirus | HFF cells, HCMV-luciferase reporter, 72 h; hits give low values | activity change, negative = inhibition, % at 57.5 µM | hit rate 4.5% among 410,000 | AID 1259415; in the data active means activity change below about -60%; inconclusive means no clear call, values can overlap the other calls; inactive means above about -39%; further: on the % scale 0 is the no-effect control and ±100 the full control effect
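Inhibition of viral replication was scored as loss of reporter luminescence in HFFs infected with HCMV-luciferase (MOI 1 PFU/cell) for 72 h; compounds tested at 2 doses, normalized to buffer and Salinomycin controls.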
HCV inh: blocks hepatitis C virus | Huh7.5.1 HCVcc-Cre infection, luciferase reporter, 44 h | Potency, µM (series often up to 41.8 µM), for inactives: at the highest dose activity change, negative = inhibition, hits mostly inhibitors | hit rate 3.4% among 340,000 | AID 651820; further: potency means the concentration at half of the fitted maximal effect; on the % scale 0 is the no-effect control and ±100 the full control effect
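A cell-based infection assay in which seeded cells (1,000 per well) receive test compound after 4 h, are inoculated with HCVcc-Cre at approximately 0.5 moi, and are incubated 44 h before luminescence detection.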
Shiga inhibitor: blocks Shiga toxin action in Vero cells | Vero cells, Shiga toxin protein synthesis inhibition reporter | inhibition, % at 38.7 µM | hit rate 9.2% among 290,000; in the data active means inhibition mostly above about 28%, no sharp cut-off; inactive means mostly below about 43%; further: 0% is about no effect
CHX counter: counter-screen for Shiga toxin inhibitors: cycloheximide protein synthesis inhibition | cell reporter, cycloheximide protein synthesis inhibition counterscreen | max response, % | hit rate 12% among 300,000 | AID 2314; in the data active means max response mostly above about 13%, no sharp cut-off; inactive means mostly below about 14%; further: read at 38.3 µM for the half of the compounds with a filed dose; 0% is about no effect
Pf growth 96h: inhibits malaria parasite growth, 96 h. P. falciparum luciferase reporter growth, 96 h. hit rate 6.9% among 320,000. Potency, µM (top dose mostly 28.7 µM), for the others: at the highest dose activity change, negative = inhibition, most hits filed as inhibitors; further: potency means the concentration at half of the fitted maximal effect; on the % scale 0 is the no-effect control and ±100 the full control effect
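Parasite growth measured via integrated firefly luciferase reporter in P. falciparum. Infected erythrocytes at 2% hematocrit, 0.05% parasitemia final were treated 96 hours at 37 C under 5% CO2, and luminescence was read.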
Pf growth 48h: inhibits P. falciparum growth in the first generation, 48 h | Potency, µM (doses to about 28.7 µM), for the others: at the top dose activity change, negative = inhibition, most hits filed as inhibitors | P. falciparum luciferase growth in erythrocytes, 48 h | hit rate 5.9% among 310,000; further: potency means the concentration at half of the fitted maximal effect; on the % scale 0 is the no-effect control and ±100 the full control effect
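Firefly luciferase activity from engineered P. falciparum reports growth; inhibitors lower the luminescent signal. Cultures contained 2% hematocrit erythrocytes at 0.1% final parasitemia.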
* marks the source's active call; other numbers are inactive results. Unless noted, the call rests on the fitted dose curve; in most records, active means well fitted inhibition curve with a large enough effect; inconclusive means small, poorly fitted or top-dose-only effect, or another doubt; inactive means no such curve, though single readings can be large or run the other way.

How did COc1cccc(-c2cnc(C(O)c3ccc(F)cc3C)[nH]2)c1 (configuration not stated) do in these assays?
HCMV inh: 2

How did Cc1ccc(NC(=O)CN2C=NS(=O)(=O)c3ccccc32)cc1 do in these assays?
HCMV inh: -1

How did O=C(Nc1ccc(Br)c(C(F)(F)F)c1)c1ccccc1 do in these assays?
HCMV inh: -90*; HCV inh: -27%; Shiga inhibitor: 21; CHX counter: 46*; Pf growth 96h: -17%; Pf growth 48h: 71%

What do the screens show for `N/C(=N\OC(=O)c1cccc(Cl)c1)c1ccccn1`?
HCMV inh: 9; HCV inh: -5%; Shiga inhibitor: 46; CHX counter: 42*; Pf growth 96h: -89%; Pf growth 48h: -13%

How did COc1cc(-c2csc(C)n2)ccc1O do in these assays?
HCMV inh: 22; HCV inh: -1%; Shiga inhibitor: 5; CHX counter: 2; Pf growth 48h: -1%

What do the screens show for `Nc1ccccc1C(=O)OCC(=O)Nc1ccc(Br)cc1F`?
HCMV inh: -14; HCV inh: 2%; Shiga inhibitor: 93; CHX counter: 21*; Pf growth 96h: 39%; Pf growth 48h: 50%

What do the screens show for `COc1ccc(CNc2nc3c(c(=O)n(Cc4ccc(Cl)cc4)c(=O)n3C)n2C)cc1`?
HCMV inh: inconclusive; HCV inh: inconclusive; Shiga inhibitor: -11; CHX counter: 2; Pf growth 96h: inconclusive; Pf growth 48h: 2.6µM*

What do the screens show for `N#C/C(=C/c1cn(-c2ccccc2)nc1-c1cccc(OCc2ccc(F)cc2)c1)C(=O)NCCCn1ccnc1`?
HCMV inh: 13; HCV inh: 5.6µM*; Shiga inhibitor: 15; CHX counter: 9; Pf growth 96h: 2.1µM*; Pf growth 48h: 3.7µM*

How did Nc1ccc(C#Cc2ccc3c(=O)c4ccccc4oc3c2)cc1 do in these assays?
HCMV inh: 45; HCV inh: inconclusive; Shiga inhibitor: 28*; CHX counter: 37*; Pf growth 96h: -13%; Pf growth 48h: 76%

What do the screens show for `CCOC(=O)C1=C(Cn2cnc3ccccc32)NC(=O)NC1c1cc(C)ccc1C` (configuration not stated)?
HCMV inh: 19; HCV inh: inconclusive; Shiga inhibitor: -16; CHX counter: -7; Pf growth 96h: inconclusive; Pf growth 48h: inconclusive

What do the screens show for `CC(=O)Nc1ccc(N2CCCCC2)cc1`?
HCMV inh: 14; HCV inh: 8%; Shiga inhibitor: 24; CHX counter: 11; Pf growth 96h: 26%; Pf growth 48h: 14%

What do the screens show for `COc1cc(-c2n[nH]c(=S)n2-c2cccc(C(F)(F)F)c2)cc(OC)c1OC`?
HCMV inh: 60; HCV inh: 0%; Shiga inhibitor: 3; CHX counter: -3; Pf growth 96h: inconclusive; Pf growth 48h: 11%

What do the screens show for `O=C(C(=O)N1CCN(c2cccc(Cl)c2)CC1)c1cn(CC(=O)N2CCOCC2)c2ccccc12`?
HCMV inh: -5; HCV inh: 4%; Shiga inhibitor: -10; CHX counter: -14; Pf growth 96h: inconclusive; Pf growth 48h: inconclusive

What do the screens show for `COc1ccc(OC)c(NC(=O)N2CCN(S(=O)(=O)c3ccc4c(ccn4C)c3)CC2)c1`?
HCMV inh: 9

What do the screens show for `COc1ccc(NC(=O)Nc2cccc(NC(C)=O)c2)c(OC)c1`?
HCMV inh: -2; HCV inh: -4%; Shiga inhibitor: -7; CHX counter: 1; Pf growth 96h: 12µM*; Pf growth 48h: 11%

How did O=C(NCCCn1ccnc1)Nc1ccc(Cl)cc1 do in these assays?
HCMV inh: 4; HCV inh: 15%; Shiga inhibitor: 30; CHX counter: 20; Pf growth 96h: 2%; Pf growth 48h: 0%

How did COc1ccc(-c2cccc(-c3cc(=O)oc4cc5c(cc34)OCO5)c2)cc1 do in these assays?
HCMV inh: 13; HCV inh: 21%; Shiga inhibitor: inactive; CHX counter: 30*

Results for CCc1nccn1CCC(=O)N1CCCC(N2CCN(c3ccccc3C)CC2)C1 (configuration not stated) ?
HCMV inh: -87*; HCV inh: inconclusive; Shiga inhibitor: 10; CHX counter: 6; Pf growth 96h: -16%; Pf growth 48h: inconclusive
